# Experimental data taken from the supplement of paper PMC4166925.
# ± gives the standard deviation of the averaged measurements. In all, about 33,000 sequences were measured (“E-score (dimensionless, -0.5 to 0.5)”: median about -0.046, highest 2% from about 0.36 on). This excerpt belongs to a sample that is enriched for the highest values.
# Test system: T1, SpTbr T-box DNA-binding domain (GST fusion)
# T1 sequence: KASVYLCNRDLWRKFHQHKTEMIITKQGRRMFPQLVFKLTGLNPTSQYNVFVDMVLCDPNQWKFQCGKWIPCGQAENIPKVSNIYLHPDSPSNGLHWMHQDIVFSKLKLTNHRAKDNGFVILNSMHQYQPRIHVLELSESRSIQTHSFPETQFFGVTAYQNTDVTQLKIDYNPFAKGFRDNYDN
# Experiment: PBM E-score of 8-mer (E-score (dimensionless, -0.5 to 0.5)); Tbr is Tbrain of the sea star Patiria miniata (Pm) or the sea urchin Strongylocentrotus purpuratus (Sp); higher = stronger binding preference
# Settings: the construct has about 5 more residues each side
# Protocol: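 Universal protein-binding microarray (Agilent AMADID 016060, 60-bp probes with a 35-bp variable region) incubated with 200 nM GST-fused Strongylocentrotus purpuratus Tbr T-box DNA-binding domain (residues 362-554) in PBS pH 7.5. Scored for every ungapped 8-mer (given with its reverse complement) as E-score (range -0.5 to 0.5; >0.45 counts as bound) and Z-score of median probe intensity. Two replicate arrays (datasets 1 and 2).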
# 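Also: protein at 200 nM in PBS on universal double-stranded arrays.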
row,Sequence,PBM E-score of 8-mer
1,AACACATC,0.375 ± 0.012
2,CCCACCTC,0.251 ± 0.043
3,AGTGCGTA,0.0849 ± 0.013
4,CAGAAATG,-0.202 ± 0.012
5,CCACTTGC,0.192 ± 0.049
6,AGAGTGTC,0.359 ± 0.0099
7,CGTCGCAC,0.327 ± 0.0036
8,GGTTAGCA,0.257 ± 0.034
9,GCAACACC,0.439 ± 0.0069
10,GATGACAA,0.278 ± 0.026
11,AGGGTGAT,0.123 ± 0.024
12,CCACCCTA,0.0825 ± 0.11
13,CCTTACAC,0.3668 ± 0.0022
14,AAGTGTGG,0.417 ± 0.013
15,TCCTCACA,0.3492 ± 0.0024
16,GTTCACTA,-0.0482 ± 0.02
17,GACTGTGC,-0.124 ± 0.033
18,GCGAGAAC,0.393 ± 0.0087
19,ACACTTAC,0.4 ± 0.024
20,AACCTCGC,0.152 ± 0.055
21,CGCTAACC,0.19 ± 0.0091
22,ACGGTGTA,0.137 ± 0.026
23,CTGCGAGA,0.185 ± 0.0098

row,Sequence,PBM E-score of 8-mer
1,CGCATATC,-0.0822 ± 0.013
2,TGCATTAA,0.022 ± 0.05
3,CCTGTCAC,0.3163 ± 0.0011
4,CGTCCTGC,-0.234 ± 0.0096
5,CGAGCACA,-0.0373 ± 0.063
6,ATGGGCCG,-0.31 ± 0.017
7,AGTGGGGG,-0.0909 ± 0.05
8,AACGTTTC,-0.191 ± 0.019
9,ACGTGTCT,0.204 ± 0.034
10,GACACTCC,0.316 ± 0.0096
11,CCGTTAGG,0.0143 ± 0.029
12,GGATTGGA,-0.187 ± 0.026
13,CGGTGACA,0.326 ± 0.026
14,AGCGCGAG,0.306 ± 0.017
15,CTGAAAGC,-0.193 ± 0.033
16,AGTAGAAT,-0.219 ± 0.017
17,CTACCGAG,-0.07 ± 0.013
18,CAGAGCAG,-0.246 ± 0.033
19,CTGTTAAA,0.231 ± 0.041
20,AGTTAACG,0.127 ± 0.006
21,CAAGTGTG,0.453 ± 0.0056
22,ACCGTGTG,0.203 ± 0.052
23,AAGCGGTG,-0.1161 ± 0.00078

row,Sequence,PBM E-score of 8-mer
1,TGAGCCAA,-0.229 ± 0.019
2,GGCGCTAA,0.4 ± 0.035
3,CACATTCA,0.21 ± 0.041
4,CGTGTGAA,0.4643 ± 0.0031
5,TAGTGCAA,0.247 ± 0.024
6,AGCGGGCA,-0.0395 ± 0.016
7,CTGGCACC,0.367 ± 0.018
8,CGCCTTGA,0.159 ± 0.083
9,GTAGAAAA,-0.0889 ± 0.057
10,GTGTCAGA,0.387 ± 0.023
11,ACACCTAT,0.4592 ± 0.0012
12,GATATAGC,0.118 ± 0.023
13,CAGGTGAG,0.399 ± 0.0058
14,AAACACCC,0.1718 ± 0.0003
15,AAGGTGAA,0.187 ± 0.0077
16,GGGTGAAA,-0.0551 ± 0.015
17,CCGGCCAA,-0.208 ± 0.042
18,CGGTGTAG,0.17 ± 0.083
19,ATTAGGAG,-0.247 ± 0.041
20,ATATCCAT,-0.037 ± 0.059
21,AGTAGCCC,-0.239 ± 0.026
22,CGCCGGCG,0.1618 ± 0.00064
23,AGACACAT,0.229 ± 0.0028

row,Sequence,PBM E-score of 8-mer
1,GCCACACA,0.335 ± 0.0096
2,GTTGTCGA,0.271 ± 0.0066
3,GGGTGACC,-0.0352 ± 0.046
4,AGTGTGTG,0.36 ± 0.023
5,GCCCACTA,-0.0422 ± 0.07
6,CCCACCTA,0.282 ± 0.013
7,GTCCACAC,0.385 ± 0.0075
8,ACCCGAGA,0.0223 ± 0.0071
9,CGCTACCA,0.271 ± 0.0082
10,ATGCAGAG,-0.18 ± 0.023
11,AAGACGAT,-0.0524 ± 0.029
12,GTGTTAAA,0.395 ± 0.026
13,ATGTCACG,0.204 ± 0.017
14,GTGACACA,0.403 ± 0.0044
15,CGAGGTCC,-0.207 ± 0.017
16,ATCCACAC,0.357 ± 0.0097
17,AGCGAGTC,0.0305 ± 0.044
18,ATCAGATA,-0.0339 ± 0.043
19,GCGTGACC,0.369 ± 0.004
20,GCCTGTGA,0.187 ± 0.0033
21,GCGCTTAC,0.216 ± 0.054
22,AATAGGTG,0.374 ± 0.03
23,CGAAGCCG,0.244 ± 0.045

row,Sequence,PBM E-score of 8-mer
1,AGTGTTGG,0.3684 ± 7.1e-06
2,AACCTGAC,0.121 ± 0.003
3,ACAGCTTC,0.208 ± 0.017
4,CACTTCAG,0.269 ± 0.049
5,TACCTCAA,-0.13 ± 0.045
6,AAGTGCCC,-0.146 ± 0.044
7,AACACACT,0.211 ± 0.022
8,GACACCGA,0.293 ± 0.0048
9,CAGCTACG,-0.036 ± 0.0027
10,GTCGCAGA,-0.0708 ± 0.1
11,TCACCTCA,0.387 ± 0.0086
12,CGCCCAGA,0.0494 ± 0.0041
13,AAGGGTAA,-0.088 ± 0.0016
14,ATCGTCAT,-0.00478 ± 0.05
15,GTCGCGAC,0.362 ± 0.019
16,AGTGCGAT,0.4291 ± 0.0025
17,ATCACACG,0.417 ± 0.027
18,GTCTTGGA,-0.322 ± 0.015
19,GCAGCGCC,0.189 ± 0.062
